High-throughput results (PubChem BioAssay)
In the library only some 3.7% were active in any assay of this set; here they are far more common.
Anthrax LF inh2: inhibitors of Bacillus anthracis lethal factor protease; AID 588501; P15917; multiplex microsphere protease cleavage assay, LF; 0.12% of 360,000 active; inhibition, % at 10 µM; further: plate controls were buffer without enzyme for full effect and enzyme alone for no effect
BoNT A protease: BoNT A light chain protease inhibition. multiplex microsphere protease substrate cleavage, flow cytometry. inhibition, % at 10 µM. 0.17% of 360,000 active; further: plate controls were buffer without enzyme for full effect and enzyme alone for no effect
Autofluor counter: flagged as autofluorescent in microsphere protease counterscreen | compound autofluorescence counterscreen, microsphere flow cytometry; hits give high values | fluorescence intensity (no concentration beside the values) | 3.1% of 360,000 active | AID 624483; in the data active means fluorescence intensity above about 16000; inconclusive means no clear call, values can overlap the other calls
MazEF act: activators of E. coli MazEF toxin-antitoxin RNase; P0AE70; FAM/BHQ RNA-DNA oligo cleavage fluorescence, 5 h; activation, % at 20 µM; AID 504720; 0.32% of 350,000 active; in the data active means activation above about 50%
BoNT F protease: BoNT F light chain protease inhibition; Multiplex microsphere protease cleavage assay, flow cytometry; 0.22% of 360,000 active; inhibition, % at 10 µM; AID 588497; in the data active means inhibition above about 35%, passing the limit was not always enough; inconclusive means no clear call, values can overlap the other calls; further: plate controls were buffer without enzyme for full effect and enzyme alone for no effect
An asterisk follows results filed as active; ? = inconclusive; . = no result shown. Unless noted, no stated cut-off is given here; in the data, active means inhibition above about 30%; inconclusive means no clear call, values can overlap the other calls; inactive means below that.

SMILES	Anthrax LF inh2	BoNT A protease	Autofluor counter	MazEF act	BoNT F protease
O=C(Cn1nnc(-c2ccc(CN3CCOCC3)cc2)n1)Nc1nc(-c2ccccc2)cs1	-10	0	21308*	-1	-1
Cc1ccccc1NC(=O)Cn1nnc(-c2ccc(N3CCOCC3)cc2)n1	-6	?	22327*	2	-4
CC1CC(C)CN(C2CCCCC2NS(=O)(=O)c2ccc(Cl)cc2)C1 (centres undefined)	-6	0	3198	-9	-13
CCSc1nc2ccccc2n1C(=O)c1ccc(S(=O)(=O)N2CCCCCC2)cc1	-1	1	1997	0	0
Cc1cccc(CN2CCc3c([nH]c4ccccc34)C2)c1	-6	2	4883	6	-2
CSc1nnc(C)c(=O)[nH]1	-2	-5	25237*	3	-8
CCOC(=O)N1CCC(NC(=O)CCc2c(C)nc3c(c(C)nn3C(C)(C)C)c2C)CC1	1	4	21418*	4	4
O=C(Nc1c(C(=O)N2CCOCC2)cnn1-c1ccccc1)c1ccccc1	-2	-1	11466	3	5
Cc1cc(S(=O)(=O)NCc2ccco2)c(C)s1	0	0	2959	-2	4
CC(C)c1ccc(S(=O)(=O)N2CCN(C(=O)CN3C(=O)c4ccccc4C3=O)CC2)cc1	1	0	3803	15	7
CCS(=O)(=O)c1ccc2oc(SCC(=O)NCCc3ccccc3)nc2c1	0	0	3352	2	0
CCc1ccc(OCC(=O)Nc2ccc(-c3cc4ccccc4oc3=O)c(OC)c2)cc1	1	0	2529	4	-6
CCCn1c(SCC(=O)Nc2nc3c(s2)CCCC3)nc2c1c(=O)n(C)c(=O)n2C	0	-1	23637*	11	-2
CC(C)N1C(=O)S/C(=C/c2cccnc2)C1=O	-3	?	22160*	-1	2
Cc1ccccc1C(=O)O/N=C(\N)c1ccncc1	-1	0	2122	6	-1
COc1ccc2[nH]c(-c3ccccc3)cc2c1	-9	-1	4047	8	-4
COc1cc(OC)nc(Oc2ccc(N)c(C)c2)n1	2	0	3899	4	?
CCOC(=O)c1c(C)n(C)c2ccc(OCC(O)Cn3c(C)nc4ccccc43)cc12 (centres undefined)	-2	?	23462*	-8	-2
COCCCNC(=O)CCc1nc2cccnc2n1Cc1ccccc1	-2	0	23819*	0	-2
O=C(O)CSc1ccn(Cc2ccccc2)c1	-4	-1	3905	3	0
O=C(O)COc1ccc(/C=C/C(=O)c2ccc(C3CCCCC3)cc2)cc1	3	1	5678	3	2
Cc1ccc(NC(=O)c2ccccc2)s1	-2	-2	24292*	4	-8
CCNC(=O)C1(C)CCN(Cc2cccc(C(F)(F)F)c2)C1 (centres undefined)	2	0	3552	.	6
CCn1c(SCC(=O)N/N=C/c2ccc(OC)c(OC)c2)nc2ccccc21	0	1	22575*	0	-2
Cc1cc(C)c(C(=O)/C=C/c2ccc(C(C)C)cc2)c(=O)[nH]1	-1	5	17863*	4	5
SMILES	Anthrax LF inh2	BoNT A protease	Autofluor counter	MazEF act	BoNT F protease
CCOC(=O)CSc1nc2cc(C(=O)NCc3ccco3)ccc2c(=O)n1C1CCCCC1	-1	0	16581*	-18	0
CCS(CC)=NS(=O)(=O)c1ccc(NC(C)=O)cc1	1	2	4549	17	37*
S=c1nc(-c2ccccn2)c(-c2ccccn2)n[nH]1	-6	-1	4231	.	-17
COc1ccc(C(=O)N/C(=C/c2cccs2)C(=O)NCCCn2ccnc2)cc1OC	0	1	20263*	-2	0
Cc1cc2c(c(=O)n1CCN(C)C)C(c1ccc(Cl)cc1)C(C#N)=C(N)O2 (centres undefined)	-2	?	24829*	-8	-7
Cc1cc(NC(=O)c2c(F)cccc2Cl)n(-c2nc3ccccc3[nH]2)n1	0	0	2956	-6	-4
O=C(COC(=O)c1cc(S(=O)(=O)N2CCOCC2)ccc1O)Nc1ccc2c(c1)OCO2	-1	0	3765	2	-3
